Measurements taken from ChEMBL document CHEMBL3433997, “St. Jude Leishmania screening dataset” (2016).

Assays:
Assay type in all cases: functional
[1] = molecular target: Solute carrier family 2, facilitated glucose transporter member 1 (Homo sapiens) (UniProt P11166); assay: ST_JUDE_LEISH: Cytotoxicity at 2uM final concentration against transgenic Leishmania Mexicana promastigotes LmGLUT1 that are glucose transport deficient and complemented with the human glucose transporter GLUT1. Activity is measured by DNA content using SYBR green in vitro
Sequence of Solute carrier family 2, facilitated glucose transporter member 1 (Homo sapiens) (P11166 whole entry): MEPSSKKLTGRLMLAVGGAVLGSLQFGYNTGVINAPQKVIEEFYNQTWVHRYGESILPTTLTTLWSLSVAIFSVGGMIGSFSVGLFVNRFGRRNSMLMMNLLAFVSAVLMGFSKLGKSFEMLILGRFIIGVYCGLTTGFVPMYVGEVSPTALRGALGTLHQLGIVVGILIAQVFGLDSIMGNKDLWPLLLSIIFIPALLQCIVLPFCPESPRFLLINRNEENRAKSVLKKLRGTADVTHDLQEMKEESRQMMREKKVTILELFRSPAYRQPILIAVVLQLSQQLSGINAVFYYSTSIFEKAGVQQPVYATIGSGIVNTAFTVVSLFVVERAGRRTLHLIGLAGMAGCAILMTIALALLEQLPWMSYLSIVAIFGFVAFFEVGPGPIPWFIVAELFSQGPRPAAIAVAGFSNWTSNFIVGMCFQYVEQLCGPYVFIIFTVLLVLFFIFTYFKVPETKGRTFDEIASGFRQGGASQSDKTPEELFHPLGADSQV

[2] = molecular target: Hexose transporter 1 (Plasmodium falciparum) (UniProt O97467); assay: ST_JUDE_LEISH: Cytotoxicity at 2uM final concentration against transgenic Leishmania Mexicana promastigotes LmPfHT that are glucose transport deficient and complemented with the Plasmodium falciparum hexose transporter. Activity is measured by DNA content using SYBR green in vitro
[3] = molecular target: Glucose transporter (Leishmania mexicana) (UniProt O61059); assay: ST_JUDE_LEISH: Cytotoxicity at 2uM final concentration against transgenic Leishmania Mexicana promastigotes LmGT2 that are glucose transport deficient and complemented with the L. Mexicana glucose transporter 2. Activity is measured by DNA content using SYBR green in vitro

| Structure (SMILES) | inhibition [1] [%] | inhibition [2] [%] | inhibition [3] [%] |
| --- | --- | --- | --- |
| O=C(Nc1ccc(F)c(Cl)c1)NC1CCN(c2ccnc3cc(Cl)ccc23)C1 (centres undefined) | 6.4 | 6.38 | 8.81 |
| O=C(Cc1ccc(F)cc1)NC1CCN(c2ccnc3cc(Cl)ccc23)C1 (centres undefined) | 0.69 | 1.78 | 2.41 |
| Nc1nc2c(ncn2COC(COCc2ccccc2)COCc2ccccc2)c(=O)[nH]1.Nc1nc2ncn(COC(COCc3ccccc3)COCc3ccccc3)c2c(=O)[nH]1 | -0.7 | -2 | -0.45 |
| Cc1ccc2nc(C)n(C3CCN(C(=O)C4(c5ccccc5)CC4)CC3)c2c1 | 5.47 | 6.02 | 5.27 |
| COC(=O)c1cc(OC)c(OC)cc1NC(=O)NC12CC3CC(CC(C3)C1)C2 | 4.1 | 2.13 | 1.18 |
| COc1ccc(NC(=O)Nc2cccc(-c3cccc(-c4nc5ccccc5[nH]4)c3)c2)cc1 | -1.96 | -0.16 | -1.98 |
| CCCN1CCN(CCNC(=O)c2cccc(Nc3nccc(Nc4ccc(Oc5ccccc5)cc4)n3)c2)CC1 | 0.38 | 0.74 | 1.04 |
| COc1ccc2[nH]c(C)cc(=NN=Cc3cccc(F)c3)c2c1 | 5.17 | 5.7 | 2.61 |
| Cc1ccccc1C1CCN(C2CCC(NC(=O)/C=C/c3ccc(Cl)cc3)CC2)CC1 (centres undefined) | 1.76 | 2.6 | 2.42 |
| COc1ccc(Nc2nc(NCc3ccc(-n4ccnc4)cc3)cc(-c3ccc(OC)cc3)n2)cc1 | 3.31 | 2.46 | 3.46 |
| CCNc1cc(C(=O)N[C@@H](Cc2ccccc2)[C@H](O)CNCCc2cccc3ccccc23)cc(N2CCCC2=O)c1 | -0.63 | -0.02 | -1.96 |
| COc1ccc2nc(N3CCNCC3)nc(NCCCc3ccccc3)c2c1 | 5.1 | 2.65 | 0 |
| COc1ccc(NC(=O)/C=C/c2ccccc2Cl)cc1OCCN1CCC(NCc2ccccc2)CC1 | 3.15 | 2.49 | 0.75 |
| CN(CCCCCN1CCC(NC(=O)Nc2ccc(C(F)(F)F)cc2)C1)C(=O)/C=C/c1ccc(Cl)c(Cl)c1 (centres undefined) | 3.11 | 2.11 | 2.97 |
| CCOc1ccccc1C(=O)Nc1cccc(-c2nc3ncccn3c2C)c1 | 2.41 | -0.3 | -0.34 |
| CC1CN(c2cccc3c2nc(-c2cncc(C#N)c2)n3CCNCc2ccccc2)CC(C)O1 (centres undefined) | 3.09 | 2.38 | 2.56 |
| CC(C)COc1ccc(Cl)cc1Cc1ccc(-c2nc3ccc(F)cc3[nH]2)o1 | 1.83 | 0.95 | -0.47 |

| Structure (SMILES) | inhibition [1] [%] | inhibition [2] [%] | inhibition [3] [%] |
| --- | --- | --- | --- |
| Cc1cc(NC(=O)c2cccs2)ccc1OC1CCN(Cc2ccc(F)cc2)C1 (centres undefined) | 0.09 | 0.19 | 1.92 |
| CN(C)CCCn1cncc1-c1ccc2ncnc(Nc3ccc(OCc4ccccc4)cc3)c2c1 | 4.09 | 6.87 | 7.01 |
| CCCCCN1CCCC1CNS(=O)(=O)c1cccc(C(=O)Nc2cccc(C#N)c2)c1 (centres undefined) | 2.62 | 4.82 | 3.88 |
| O=[N+]([O-])c1ccc(C(O)P(=O)(c2ccccc2)c2ccccc2)cc1 (centres undefined) | -0.33 | -0.85 | -0.11 |
| COCCNCc1cccc(-c2ccc3c(Nc4ccc(F)cc4Cl)ccnc3c2)c1 | -1.97 | 2.48 | 0.78 |
| COc1ccc2nc(N)nc(C)c2c1 | 4.18 | 2.86 | 2.78 |
| NC1=NC2(CCCCC2)N(OCCCCCCN2C(=O)c3ccccc3C2=O)C(N)=N1 | 12.9 | 7.88 | 11.2 |
| COc1ccc(CN2CCN(CCCCNC(=O)c3ccc(NC(=O)c4ccc(Cl)cc4)cc3)CC2)c(OC)c1 | 6.23 | 4.9 | 6.03 |
| O=C(/C=C/C=C/c1ccc(Cl)c(Cl)c1)NCCCCCN1CCCC2CCCCC21 (centres undefined) | 13.3 | 12.3 | 13.2 |
| CCCCc1ccc2[nH]c(NC(=O)OC)nc2c1 | 10.2 | 7.79 | 9.56 |
| COc1ccc2nc(-c3ccccc3)cc(NCCCNc3cc(-c4ccccc4)nc4ccc(OC)cc34)c2c1 | 3.06 | 2.6 | 0.67 |
| Cc1nnc2c(NC(=O)NC3CCCC3)cc3cc(-c4ccc(CN5CCCCC5)cc4)ccc3n12 | 1.79 | 1.94 | 0.13 |
| CCOc1cccc(C(=O)Nc2nonc2-c2ccc(OC)c(OC)c2)c1 | 10.3 | 9.2 | 7.57 |
| N#Cc1ccc(-c2ccc(C(=O)NCCCCN3CCC(c4ccncc4)CC3)cc2)cc1 | 1.06 | 1.16 | 2.75 |
| CCN(CC)C(=O)C(=O)c1c[nH]c2ccc(Cl)cc12 | 3.24 | 0.07 | 0.85 |
| O=C(NC1CCCCC1)N(Cc1cccc(-c2cccc(CNC3CCCC3)c2)c1)C1CCN(Cc2ccccc2)CC1 | 8.95 | 6.23 | 7.71 |
